Laboratory results as given in PubChem BioAssay (Tox21).
Results filed as inconclusive are left out. Active and inactive are the calls of the source. Calls come from the whole dose curve.
% is set by controls: 0 for no effect and ±100 for the full control effect; potency is the fitted concentration of half-maximal effect.

These compounds were tested against Muscarinic acetylcholine receptor M1 (Homo sapiens) (UniProt P11229) (assay: Cholinergic receptor muscarinic 1 (CHRM1) small molecule antagonists, cell-based qHTS assay (AID 1963588; note: nearly all actives have a fitted effect of over 40% in size)). Conditions: CHRM1-CHO antagonist mode, calcium flux fluorescence; series mostly up to 61.5 µM; activity, negative = inhibition: at the top concentration.
Chain of Muscarinic acetylcholine receptor M1 (Homo sapiens) (P11229 whole entry, looked up): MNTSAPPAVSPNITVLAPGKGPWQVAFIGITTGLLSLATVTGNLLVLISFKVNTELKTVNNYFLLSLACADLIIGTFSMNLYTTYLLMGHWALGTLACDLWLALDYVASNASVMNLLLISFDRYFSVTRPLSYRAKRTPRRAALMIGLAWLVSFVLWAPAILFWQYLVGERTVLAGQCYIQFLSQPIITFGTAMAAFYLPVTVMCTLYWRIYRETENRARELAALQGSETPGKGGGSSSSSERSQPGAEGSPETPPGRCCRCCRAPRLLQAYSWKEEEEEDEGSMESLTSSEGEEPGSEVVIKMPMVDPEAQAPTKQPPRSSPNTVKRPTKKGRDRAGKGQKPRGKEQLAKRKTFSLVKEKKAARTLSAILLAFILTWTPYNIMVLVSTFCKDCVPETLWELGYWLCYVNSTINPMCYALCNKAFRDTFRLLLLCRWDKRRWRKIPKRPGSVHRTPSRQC
Excerpt: National Center for Advancing Translational Sciences [NCATS]
Division of Preclinical Innovation [DPI]
U.S. Environmental Protection Agency [EPA]
National Institutes of Environmental Health Sciences [NIEHS]
National Toxicology Program [NTP]
U.S. Food and Drug Administration [FDA]
The CHRM1 is a muscarinic receptor. This receptor plays a crucial role in learning and memory processes and has long been identified as a promising therapeutic target for the improvement of cognitive decline in Alzheimer's disease (AD). The CHRM1-CHO cell line stably expressing human muscarinic acetylcholine receptor M1 (CHRM1) can be used for screening agonists and antagonists of interactions between CHRM1 and its ligands. The CHRM1-CHO Calcium Flux Assay is a homogeneous fluorescence-based assay for detecting the intracellular calcium level using FDSS kinetic plate reader system.
Tox21 Assay Protocol Summary:
CHRM1-CHO cells were dispensed at 1000 cells/3uL/well in 1536-well black-clear bottom plates using a Multidrop Dispenser. After the assay plates were incubated at a 37 C/5% CO2 incubator for 18 h, 3 uL of Dye Loading Buffer was transferred to the assay plate by a Flying Reagent Dispenser. The assay plates were incubated at 37 C for 1h. For antagonist mode, 23 nL of compounds dissolved in DMSO, positive controls or DMSO only was transferred to the assay plate by a pin tool. After 5 min incubation at room temperature, 1.5 uL of acetylcholine at 50nM was added to each well. The fluorescence intensity in the plates was measured using FDSS 7000EX kinetic plate reader for 3 min at 1 sec intervals. Each test compound was measured at 15 concentrations in three independent runs.
For CCCCOCCOCCOCCOCCO, the “activity, negative = inhibition” value was 1.32% (inactive). CN1CCN(C)CC1 was tested, and the “activity, negative = inhibition” value was 7.24% (inactive). In the case of N#Cc1ccccc1C#N, the “activity, negative = inhibition” value is reported as 31.6% (inactive). With Clc1cccc(Cl)n1 the “activity, negative = inhibition” value was 11.6% (inactive). In the case of CCOC(=O)[C@@H](C)Oc1ccc(Oc2nc3ccc(Cl)cc3o2)cc1, the “activity, negative = inhibition” value is reported as -11.4% (inactive). For CC(=O)c1c(C)c([N+](=O)[O-])c(C(C)(C)C)c([N+](=O)[O-])c1C, the “activity, negative = inhibition” value was 5.27% (inactive). In the case of C=CCN(CC=C)CC=C, the “activity, negative = inhibition” value is reported as 15.2% (inactive). For O=C1c2ccccc2C(=O)c2c1ccc(O)c2O, the “activity, negative = inhibition” value was -12.9% [at 28.3 µM] (inactive). In the case of Cc1cccc(C(=O)O)c1O, the “activity, negative = inhibition” value is reported as 12.4% [at 28.3 µM] (inactive). In the case of Cc1cc(Cl)c(C)cc1Cl, the “activity, negative = inhibition” value is reported as 1.61% (inactive). CC(=O)CC(=O)Nc1ccc(S(=O)(=O)O)cc1 was tested, and the “activity, negative = inhibition” value was 9.21% (inactive). With CCc1ccccc1 the “activity, negative = inhibition” value was 13.8% (inactive). In the case of CO/N=C(/C(=O)N[C@@H]1C(=O)N2C(C(=O)[O-])=C(C[n+]3ccn4ncccc43)CS[C@H]12)c1nsc(N)n1, the “activity, negative = inhibition” value is reported as -2.07% [at 28.3 µM] (inactive). In the case of Cc1ccc(N/N=c2\c(=O)cc/c(=N\Nc3ccc(S(=O)(=O)O)cc3)c2=O)c(C)c1, the “activity, negative = inhibition” value is reported as -7.68% (inactive). For CCOc1ccc2c(c1)C(C)CC(C)(C)N2 (stereo not given), the “activity, negative = inhibition” value was 1.31% (inactive). For C=CCCCCCC, the “activity, negative = inhibition” value was 7.34% (inactive). In the case of Cc1ccc(Br)cc1, the “activity, negative = inhibition” value is reported as 30.6% (inactive). With COc1nccnc1CC(C)C the “activity, negative = inhibition” value was -3.72% (inactive). In the case of CCC(C)C(C)=O (stereo not given), the “activity, negative = inhibition” value is reported as 19.2% (inactive). For COc1nc(C)nc(N)n1, the “activity, negative = inhibition” value was 5.47% (inactive). With O=C1c2ccccc2C(=O)c2cc(S(=O)(=O)O)ccc21 the “activity, negative = inhibition” value was -2.32% (inactive). C=Cc1ccc(O)c(OC)c1 was tested, and the “activity, negative = inhibition” value was 2.02% (inactive). With COCCOC[C@H](CC1(C(=O)NC2CCC(C(=O)O)CC2)CCCC1)C(=O)Oc1ccc2c(c1)CCC2 (stereo not given in full) the “activity, negative = inhibition” value was 24.4% (inactive). c1ccc2sc(SN(C3CCCCC3)C3CCCCC3)nc2c1 was tested, and the “activity, negative = inhibition” value was 5.58% (inactive). O=C(Oc1ccccc1)c1cccc(C(=O)Oc2ccccc2)c1 was tested, and the “activity, negative = inhibition” value was 44.8% (inactive). In the case of CCO[C@H](Cc1ccc(OCCc2ccc(OS(C)(=O)=O)cc2)cc1)C(=O)O, the “activity, negative = inhibition” value is reported as -11.6% [at 28.3 µM] (inactive). CCCOC(OCCC)OCCC was tested, and the “activity, negative = inhibition” value was -5.25% (inactive). In the case of FC1(F)C(F)(F)C(F)(F)C2(F)C(F)(F)C(F)(F)C(F)(F)C(F)(F)C2(F)C1(F)F (stereo not given), the “activity, negative = inhibition” value is reported as -5.95% [at 28.3 µM] (inactive). In the case of CC(=O)OCC(=O)[C@@]1(O)[C@H](OC(C)=O)C[C@H]2[C@@H]3CCC4=CC(=O)C=C[C@]4(C)[C@@]3(F)[C@@H](O)C[C@@]21C, the “activity, negative = inhibition” value is reported as 19.4% [at 28.3 µM] (inactive). For CC(CN(C)C)CN1c2ccccc2CCc2ccccc21 (stereo not given), the “activity, negative = inhibition” value was -19.6% [at 28.3 µM] (inactive). In the case of CC(=O)CCc1ccc(OC(C)=O)cc1, the “activity, negative = inhibition” value is reported as -36.2% (inactive). In the case of S=C([S-])NCCNC(=S)[S-].S=C([S-])NCCNC(=S)[S-].[Mn+2].[Zn+2], the “activity, negative = inhibition” value is reported as -22.9% [at 28.3 µM] (inactive). CCCCCSCCCCC was tested, and the “activity, negative = inhibition” value was 3.46% (inactive). With CCCC/C=C/CCCCO the “activity, negative = inhibition” value was -0.77% (inactive). In the case of O=C1NC2CCCCN2C12CCN(CCCN1c3ccccc3CCc3ccc(Cl)cc31)CC2 (stereo not given), the Potency is reported as 1.3 µM (active). NC(=O)c1ccccc1C(N)=O was tested, and the “activity, negative = inhibition” value was 10.7% (inactive). C=C/C=C/C=C/CCCCC was tested, and the activity, negative = inhibition was 25.8% [at 12.6 µM] (inactive). For COC(=O)NCCC[Si](OC)(OC)OC, the “activity, negative = inhibition” value was 16.4% (inactive). With CCCCCOC(=O)CCCCC the “activity, negative = inhibition” value was 0.581% (inactive). CN(C)CCCN(C)C was tested, and the activity, negative = inhibition was 1.9% [at 5.58 µM] (inactive).
